Measured values taken from PubChem BioAssay (NCATS).
Unmarked numbers belong to inactive results. Records with an inconclusive call do not appear. A call without a number means that no potency is given here. For part of these data: Measured potencies and affinities stand elsewhere. The source made the active and inactive calls. Unless noted, the rule behind the calls is not given here. Bridge positions count the residues as written; N and C are the ends. Square brackets hold non-standard residues; d marks the D form. Peptide text beside a SMILES is read from it. hArg = N=C(N)NCCCC[C@H](N)C(=O)O; Mpa = O=C(O)CCS

What was measured:
[1] = Ebola virus entry assay, green fluorescence channel
[2] = Ebola virus entry assay, blue channel fluorescence
[3] = Ebola virus entry assay, ratio channel
[4] = Ebola virus entry assay, green channel fluorescence
[5] = Ebola virus entry assay, reporter ratio channel; Channel type: primary
[6] = Ebola virus entry assay, blue channel (ratio component)
[7] = qHTS assay for measurement of the activity of small molecule inhibitors on Zika virus induced Caspase-3 activity in human iPSC derived neural progenitor cells (hNPCs) (AID 1224857; active = well fitted inhibition curve with a large enough effect; note: nearly all actives have a fitted effect of over 65% in size; note: potency is the fitted concentration of half-maximal effect); conditions: hNPCs ZIKV-induced caspase-3/7, Caspase-Glo luminescence, 6 h; series mostly up to 45.7 µM
Method in brief: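 Pretreat hNPCs with compound 1 h; infect ZIKV 2 FFU/cell; 6 h 37 C, 5% CO2; Caspase-Glo 3/7, 30 min RT; luminescence; normalize to no-virus and virus-only wells.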

[8] = qHTS assay for measurement of the activity of small molecule inhibitors on Zika virus induced Caspase-3 activity in human astrocytoma cells (AID 1224859; active = well fitted inhibition curve with a large enough effect); conditions: SNB-19 ZIKV-induced caspase-3/7, luminescence, 6 h; series mostly up to 45.7 µM
Method in brief: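 Human SNB-19 astrocytoma cells in RPMI 1640 with 10% FBS receive compound one hour ahead of Zika virus at 2 FFU/cell. After 6 h infection, caspase-3/7 activity is detected by Caspase-Glo luminescence.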

| Structure (SMILES) | efficacy [1] [%] | outcome [2] | outcome [3] | outcome [4] | outcome [5] | outcome [6] | Potency [7] | outcome [8] | AC50 [5] |
| --- | --- | --- | --- | --- | --- | --- | --- | --- | --- |
| CC1(C)S[C@@H]2[C@H](N=CN3CCCCCC3)C(=O)N2[C@H]1C(=O)O | -47.1 | inactive | inactive | inactive | inactive | inactive | – | – | – |
| O=C1c2cccc(O)c2C(=O)c2c(O)cccc21 | -10.2 | inactive | inactive | inactive | inactive | inactive | – | – | – |
| C1CN2CCC1CC2 | -16 | inactive | inactive | inactive | inactive | inactive | inactive | inactive | – |
| NS(=O)(=O)c1cc2c(cc1Cl)NC(C1CC3C=CC1C3)NS2(=O)=O (configuration not stated) | -30.9 | inactive | inactive | inactive | inactive | inactive | – | – | – |
| CC(C)=CCNc1ncnc2c1ncn2[C@@H]1O[C@H](CO)[C@@H](O)[C@H]1O | 38.7 | inactive | inactive | inactive | inactive | inactive | – | – | – |
| Cc1cc(NC(=O)C2=C(O)c3ccccc3S(=O)(=O)N2C)no1 | -7.71 | inactive | inactive | inactive | inactive | inactive | – | – | – |
| CCOC(=O)OC(C)OC1=C(C(=O)Nc2ccccn2)N(C)S(=O)(=O)c2ccccc21 (configuration not stated) | 12.4 | inactive | inactive | inactive | inactive | inactive | – | – | – |
| O=C(NCCCN1CCOCC1)c1ccc(Cl)cc1 | -12.2 | inactive | inactive | inactive | inactive | inactive | – | – | – |
| C/C(=C(\CCOP(=O)(O)O)SC(=O)c1ccccc1)N(C=O)Cc1cnc(C)nc1N | -17.4 | inactive | inactive | inactive | inactive | inactive | – | – | – |
| CC(=O)OCC1=C(C(=O)O)N2C(=O)[C@@H](NC(=O)CSc3ccncc3)[C@H]2SC1 | -6.58 | inactive | inactive | inactive | inactive | inactive | – | – | – |
| CCNc1nc(Cl)nc(NCC)n1 | 16.6 | inactive | inactive | inactive | inactive | inactive | inactive | inactive | – |
| CCOC(=O)CN1CCCC1=O | 24 | inactive | inactive | inactive | inactive | inactive | – | – | – |
| C[C@H](O)C(=O)Nc1c(I)c(C(=O)NC(CO)CO)c(I)c(C(=O)NC(CO)CO)c1I | 6.82 | inactive | inactive | inactive | inactive | inactive | – | – | – |
| ClCc1cccc(Cl)c1 | -21.7 | inactive | inactive | inactive | inactive | inactive | inactive | inactive | – |
| CCCCCCc1ccc(O)cc1O | -21 | inactive | inactive | inactive | – | inactive | – | – | 39.8 µM (active) |
| CC[N+]1(CC)CCC(=C(c2ccccc2)c2ccccc2)C1C (configuration not stated) | 13 | inactive | inactive | inactive | inactive | inactive | – | – | – |
| O=C(O)CCCCCCNC1c2ccccc2CCc2ccccc21 | 26.2 | inactive | inactive | inactive | inactive | inactive | inactive | inactive | – |
| NC(=O)[C@@H]1CSSCCC(=O)N[C@@H](CCCCN=C(N)N)C(=O)NCC(=O)N[C@@H](CC(=O)O)C(=O)N[C@@H](Cc2c[nH]c3ccccc23)C(=O)N2CCC[C@H]2C(=O)N1 ([Mpa][hArg]GDWPC-NH2; disulfide 1-7) | 12.3 | inactive | inactive | inactive | inactive | inactive | – | – | – |
| OC(O)C(Cl)(Cl)Cl | 18.1 | inactive | inactive | inactive | inactive | inactive | inactive | inactive | – |
| O=C(O)CP(=O)(O)O | -15.3 | inactive | inactive | inactive | inactive | inactive | – | – | – |
| COc1cc(N)c(Cl)cc1C(=O)NC1CN2CCC1CC2 (configuration not stated) | -20.5 | inactive | inactive | inactive | inactive | inactive | inactive | – | – |
| O=C(O)c1cn(C2CC2)c2cc(Cl)c(F)cc2c1=O | 14.4 | inactive | inactive | inactive | inactive | inactive | – | – | – |
| Nc1ccc(N)cc1 | 15.4 | inactive | inactive | inactive | inactive | inactive | inactive | inactive | – |
| O=C(O)Cc1ccccc1 | -19.3 | inactive | inactive | inactive | inactive | inactive | inactive | inactive | – |
| O=C(CCl)c1ccc(Cl)cc1Cl | -14.1 | inactive | inactive | inactive | inactive | inactive | inactive | inactive | – |

| Structure (SMILES) | efficacy [1] [%] | outcome [2] | outcome [3] | outcome [4] | outcome [5] | outcome [6] | Potency [7] | outcome [8] | AC50 [5] |
| --- | --- | --- | --- | --- | --- | --- | --- | --- | --- |
| CNC(C)Cc1ccccc1OC (configuration not stated) | -13.2 | inactive | inactive | inactive | inactive | inactive | inactive | inactive | – |
| CCC1(c2ccccc2)CCC(=O)NC1=O (configuration not stated) | 11 | inactive | inactive | inactive | inactive | inactive | inactive | inactive | – |
| CNC(=O)Oc1cccc2ccccc12 | 18.8 | inactive | inactive | inactive | inactive | inactive | inactive | inactive | – |
| C[C@]12CC[C@H]3[C@@H](CCC4=CC(=O)CC[C@@]43C)[C@@H]1CC[C@@H]2C(=O)O | -23.5 | inactive | inactive | inactive | inactive | inactive | inactive | inactive | – |
| Oc1c(Br)cc(Br)cc1Br | -9.36 | inactive | inactive | inactive | inactive | inactive | inactive | inactive | – |
| CC(C)[N+](C)(CCC(C(N)=O)(c1ccccc1)c1ccccc1)C(C)C | 13.5 | inactive | inactive | inactive | inactive | inactive | 31.6 µM (active) | inactive | – |
| COP(=O)(OC)OC=C(Cl)Cl | 29.4 | inactive | inactive | inactive | inactive | inactive | inactive | inactive | – |
| ClCCCN1CCN(c2cccc(Cl)c2)CC1 | 26.2 | inactive | inactive | inactive | inactive | inactive | inactive | inactive | – |
| O=c1[nH]c2cc(Cl)ccc2n1C1CCNCC1 | 11.1 | inactive | inactive | inactive | inactive | inactive | inactive | inactive | – |
| CN(C)C(=O)Oc1cc(OC(=O)N(C)C)cc(C(O)CNC(C)(C)C)c1 (configuration not stated) | 18.9 | inactive | inactive | inactive | inactive | inactive | inactive | inactive | – |
| c1cc2c(c(N3CCNCC3)c1)OCCO2 | 11.5 | inactive | inactive | inactive | inactive | inactive | inactive | inactive | – |
| CNC(C)Cc1ccc2c(c1)OCO2 (configuration not stated) | -15.1 | inactive | inactive | inactive | inactive | inactive | inactive | inactive | – |
| CC(C)=C[C@@H]1[C@@H](C(=O)OCc2coc(Cc3ccccc3)c2)C1(C)C | 20 | inactive | inactive | inactive | inactive | inactive | inactive | inactive | – |
| C[N+](C)(C)CCOC(=O)C(O)(c1ccccc1)c1ccccc1 | -27.9 | inactive | inactive | inactive | inactive | inactive | – | inactive | – |
| Nc1ccccc1C(=O)OCC(O)CO (configuration not stated) | -15.8 | inactive | inactive | inactive | inactive | inactive | inactive | inactive | – |
| Cc1ncc2n1-c1ccc(Cl)cc1C(c1ccccc1F)=NC2 | -12 | inactive | inactive | inactive | inactive | inactive | – | inactive | – |
| C[C@H]1C(=O)O[C@@H]2CCN3CC=C(COC(=O)[C@](C)(O)[C@]1(C)O)[C@H]23 | 7.51 | inactive | inactive | inactive | inactive | inactive | inactive | inactive | – |
| CCCOC(=O)Cc1ccc(OCC(=O)N(CC)CC)c(OC)c1 | -14.5 | inactive | inactive | inactive | inactive | inactive | inactive | inactive | – |
| CC(CC(C(N)=O)(c1ccccc1)c1ccccc1)N(C)C (configuration not stated) | 13 | inactive | inactive | inactive | inactive | inactive | inactive | inactive | – |
| COc1ccc2c(C(=O)c3ccc(Cl)cc3)c(C)n(CC(=O)O)c2c1 | 38 | inactive | inactive | inactive | inactive | inactive | inactive | inactive | – |
| CN1C[C@@H](NS(=O)(=O)N(C)C)C[C@@H]2c3cccc4c3c(cn4C)C[C@H]21 | 31.9 | inactive | inactive | inactive | – | inactive | inactive | inactive | 39.8 µM (active) |
| CCOC(=O)C(c1c(O)c2ccccc2oc1=O)c1c(O)c2ccccc2oc1=O | 18.5 | inactive | inactive | inactive | inactive | inactive | inactive | inactive | – |
| CCCCC1C(=O)NC(=O)N(C2CCCCC2)C1=O (configuration not stated) | 18.4 | inactive | inactive | inactive | inactive | inactive | inactive | inactive | – |
| COc1cc(CC#N)cc(OC)c1OC | -13.1 | inactive | inactive | inactive | inactive | inactive | inactive | inactive | – |
